According to PubChem BioAssay (NCATS):
The list shows a part of the results. Inconclusive results are not listed. Active and inactive are the calls of the source. Calls follow the shape of the dose curve; as a rule, active = well fitted cell-killing curve with a large enough effect; inconclusive = small, poorly fitted or top-dose-only effect, or effect the other way; inactive = flat fitted curve, though single readings scatter.

Assay: Cell viability qHTS assay in S16 Pmp22-F2sN cells - Confirmatory screen (AID 1508641)
Conditions: S16 Schwann cells viability, CellTiter-Glo ATP luminescence, 24 h; series mostly up to 57.5 µM; activity change, negative = viability loss: at the top concentration
Excerpt: Assay Provider: Jim Inglese Ph.D. National Center for Advancing Translational Science, National Institutes of Health, Rockville, MD CMT is a heterogeneous group of neurological disorders that affect approximately 1 in 2,500 people. In particular, the most common form of CMT, CMT1A is genetically linked to the duplication of the PMP22 gene which leads to Schwann cell overexpression, thus manifesting itself as a typical case of dose-sensitive diseases. To identify small molecule compounds that can mediate the expression of PMP22 we developed a phenotypic assay screening strategy by utilizing genome editing techniques to construct Schwann cell lines containing novel reporter technology to monitor the transcriptional or translational regulation of PMP22. For high sensitivity we use a bioluminescent reporter system embedded in the 3' UTR of the PMP22 gene (S16(c9) Pmp22-F2sN) to identify compounds that inhibit gene expression. […] We can further discriminate the effect of all transcriptionally active molecules on PMP22 translation or stability with an assay that incorporates a short NLuc peptide (HiBiT) at the C-terminus of expressed PMP22 (S16(f8) PMP22-HiBiT) allowing alpha complementation and luminescence detection of membrane-associated PMP22 protein. These assays were screened against the NCATS Sytravon Library Collection. Miniaturization of these assays to 1536-well plate format for quantitative high throughput screening (qHTS) yielded rich data sets immediately from the qHTS assay (S16(c9) Pmp22-F2sN), when compared with data from a cell viability assay (Cell TiterGlo) to identify compounds that decreased the output signals through cellular toxicity to streamline the selection process of actives for subsequent characterization using the HiBiT assay (S16(f8) PMP22-HiBiT).
Cell viability assay in S16 Pmp22-F2sN cells PROTOCOL TABLE (format as described by Inglese J, Shamu CE and Guy RK. 2007) SEQUENCE No. (e.g., 1, 2, 3, etc.); PARAMETER (e.g., Cells, Incubation, Reagent, etc.); VALUE and DESCRIPTION. 1. Cells. Add 500-1,000 cells in 4 uL in growth media (DMEM High Glucose, No Phenol Red media + 10% heat-inactivated FBS + 1% Pen/Strep supplemented media) per well into Greiner 1536-well white/solid bottom high base, TC-treated plates. 2. Compounds. Library compounds and controls added at 23nL per well, transferred by Pin Tool. 3. Incubation. Incubate plates at 37C, 5% CO2, 95% RH for 24 h. 4. Reagent. Add 3uL CellTiter-Glo per well of Greiner 1536-well plates. 5. Incubation. Incubate plates at room temperature for 15 min., protect from light. 6. Detector. FLuc luminescence measured using CCD-based camera (Viewlux). NOTES (numbers refer to Sequence numbers above; values are from representative experiments) 6. Luminescence Read: Clear filter; Exposure = 1 sec, Gain = High, Speed = Slow, Binning = 2X REFERENCES: 1. Inglese J, Shamu CE and Guy RK, Reporting data from high throughput screening of small molecule libraries, Nature Chemical Biology, 2007, 3(8): 438-441. doi.org/10.1038/nchembio0807-438 2. Yasgar A, Shinn P, Jadhav A, Auld DS, Michael S, Zheng W, Austin CP, Inglese J and Simeonov A, Compound Management for Quantitative High-Throughput Screening. J. Assoc. Lab. Auto., 2008, 13: 79-89. doi: 10.1016/j.jala.2007.12.004
% is scaled to controls: 0 for no effect and ±100 for the full control effect; potency is read from the fitted curve at half-maximal effect.

SMILES | activity change, negative = viability loss | Potency
O=C(c1ccc2c(c1)N(Cc1ccc(F)cc1)C(=O)c1ccccc1S2(=O)=O)N1CCN(c2ccccn2)CC1 | 8.53% (inactive) | 
COc1ccc(-c2onc(C)c2C)cc1S(=O)(=O)NCC1CCN(Cc2cccc(F)c2)CC1 | -28.1% (inactive) | 
Cc1nnc(SCC(=O)NCc2ccccc2Cl)c2nn(-c3ccccc3)c(C)c12 | 9.7% (inactive) | 
O=S(=O)(c1ccc(Cl)cc1)c1nnn2c1nc(NC1CCCC1)c1sccc12 | 0.836% (inactive) | 
Cc1ccc(CCNC(=O)C2CCN(c3nnc(-n4cccc4CNc4ccc(C)cc4)s3)CC2)cc1 | -3.6% (inactive) | 
Cc1cccc(Nc2cc(C)nc(-n3nc(C)cc3C)n2)c1 | -29.4% (inactive) | 
COc1ccc(CCNC(=O)c2cc(=O)c3c(C)cc(C)cc3o2)cc1OC | -7.68% (inactive) | 
CC(C)(C)c1ccc(C(=O)NCC(c2ccco2)S(=O)(=O)c2ccc(F)cc2)cc1 (stereo not drawn) | -5.87% (inactive) | 
CCOC(=O)c1ccc(N2C(=O)c3n[nH]c(C)c3C2c2ccc(O)c(OC)c2)cc1 (stereo not drawn) | 8.57% (inactive) | 
CCC1CCCCN1CCCNC(=O)c1cc2c(Cl)nc3ccccc3c2s1 (stereo not drawn) | -4.86% (inactive) | 
Cc1ccc(NC(=O)c2nc(S(=O)(=O)Cc3cccc(C)c3)ncc2Cl)cc1 |  | 30.6 µM (active)
Cc1ccccc1CNC(=O)CSc1nnc(C)c2c(C)n(-c3ccccc3)nc12 | 2.28% (inactive) | 
CC(=O)N1CCCc2cc(S(=O)(=O)N3CCCC(C(=O)N4CCN(c5cccc(Cl)c5)CC4)C3)ccc21 (stereo not drawn) |  | 27.3 µM (active)
CCOC(=O)c1c(C)[nH]c(CCC(=O)NCCCN2CCN(c3cc(C)ccc3C)CC2)c1C |  | 30.6 µM (active)
CCOc1ccc(NC(=O)c2c(NC(=O)Cc3ccccc3)sc3c2CCC(C)C3)cc1 (stereo not drawn) | -9.38% (inactive) | 
CCc1ccc(NC(=O)CN2CCSc3ccc(S(=O)(=O)N4CCCC4)cc32)cc1 | -8.45% (inactive) | 
Cc1ccc(OCCSc2nc3ccc(NC(=O)COc4ccc(C)cc4)cc3s2)cc1 | 1.55% (inactive) | 

SMILES | activity change, negative = viability loss | Potency
COc1cccc(NC(=O)CSC2=Nc3ccccc3C3=NC(CC(=O)NC4CCCCC4)C(=O)N23)c1 (stereo not drawn) | -8.7% (inactive) | 
CCCn1c(=N)c(C(=O)NCc2ccccc2)cc2c(=O)n3cccc(C)c3nc21 | -5.14% (inactive) | 
Cc1ccc(Cn2c(C)c3cnn(CC(=O)NCc4ccccc4)c(=O)c3c2C)cc1 | 5.5% (inactive) | 
CCCS(=O)(=O)c1ncc(Cl)c(C(=O)Nc2scc(-c3ccccc3)c2C(=O)OCC)n1 |  | 27.3 µM (active)
O=C(NCCCN1CCN(c2cccc(Cl)c2)CC1)c1nnc(Cc2ccc(F)cc2Cl)o1 | -16.8% (inactive) | 
O=C(c1ccc(C(F)(F)F)cc1)N1CCC(c2nc(-c3ccc(S(=O)(=O)N4CCCC4)cc3)no2)CC1 | -11.1% (inactive) | 
COc1ccccc1Nc1c2c(nc3ccc(NC(=O)/C=C/c4cc(OC)c(OC)c(OC)c4)cc13)CCCC2 |  | 17.2 µM (active)
COc1ccc(C2Sc3ccccc3NC3=C2C(=O)c2ccccc23)c(OC)c1OC (stereo not drawn) | -4.14% (inactive) | 
COc1cccc(NC(=O)N(Cc2cn(C)c3ccccc23)C2CCCCCC2)c1 | 2.35% (inactive) | 
Cc1ccc(C)n1-c1nnc(N2CCC(C(=O)NCc3ccccc3Cl)CC2)s1 | -17% (inactive) | 
CCOCCCNC(=O)c1c(NC(=O)c2nc(SC)ncc2Cl)sc2c1CCCC2 | -11.1% (inactive) | 
Cc1cc(F)ccc1NS(=O)(=O)c1ccc(-n2cccn2)cc1 | -2.74% (inactive) | 
CCC1=Nc2cc(C(=O)NCCCOC(C)C)ccc2Sc2ccc(C)cc21 | 12.9% (inactive) | 
CCOC(=O)C1CCN(C(=O)CSc2c3c(nc4ccc(Cl)cc24)CCCC3)CC1 | 2.06% (inactive) | 
Cc1sc(C2C(C#N)=C(N)N(c3cccc(Cl)c3)C3=C2C(=O)CCC3)cc1CN1CCOCC1 (stereo not drawn) | -21.2% (inactive) | 
Cc1cc(OCC(=O)NCC2(N(C)C)CCCCC2)cc(C)c1Cl | -10.4% (inactive) | 
